In PubChem BioAssay (NCI):
The panel holds about 79,000 compounds, 15% with a hit somewhere; the sample as a whole holds those more often. Active and inactive are the calls of the source. Cut-off read from the data, not from the text of the source: active = growth inhibition above about 70%; inactive = the rest.

Assays:
[1] = NCI Yeast Anticancer Drug Screen. Data for the rad50 strain (AID 155);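 note: 0% = growth of vehicle-only cultures of the same strain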; details: S. cerevisiae rad50 strain growth inhibition, active compounds read high
Summary of the method: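 Growth of the mutant yeast was measured after compound exposure and referenced to vehicle-treated cultures.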

[2] = NCI Yeast Anticancer Drug Screen. Data for the mec2-1 strain (AID 157); details: S. cerevisiae mec2-1 strain, active compounds read high
Summary of the method: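 Each compound was tested on mec2-1 yeast, a strain altered in DNA damage repair or cell cycle control. Growth inhibition is reported relative to vehicle.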

[3] = NCI Yeast Anticancer Drug Screen. Data for the sgs1 mgt1 strain (AID 161);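 note: 0% = growth of cultures given vehicle only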; details: S. cerevisiae sgs1 mgt1 strain, active compounds read high
Summary of the method: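 Inhibition of yeast growth, normalised to vehicle-treated controls, is reported for a strain bearing genetic alterations in DNA damage repair.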

[4] = NCI Yeast Anticancer Drug Screen. Data for the cln2 rad14 strain (AID 165);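 note: 0% = growth equal to vehicle treated cultures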; details: S. cerevisiae cln2 rad14 strain, active compounds read high
Summary of the method: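 Test compounds were added to cln2 rad14 yeast cultures; inhibition of growth was then determined by comparison with vehicle treatment.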

[5] = NCI Yeast Anticancer Drug Screen. Data for the bub3 strain (AID 167); details: S. cerevisiae bub3 mutant strain, active compounds read high
Summary of the method: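 Whole-cell yeast assay. The mutant strain was incubated with compounds, and growth inhibition was determined by comparison with vehicle-treated cells.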

[6] = NCI Yeast Anticancer Drug Screen. Data for the mlh1 rad18 strain (AID 175); details: S. cerevisiae mlh1 rad18 strain growth inhibition, active compounds read high
Summary of the method: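 Inhibition values reflect reduced growth of mutant yeast versus vehicle-treated controls following compound exposure; the mutations affect DNA damage repair.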

[7] = at 5.0 µM (retest, dose inferred, filed as 0.5)
[8] = at 50.0 µM (retest, dose inferred, filed as 5.0)

| SMILES | growth inhibition [1, 7] | growth inhibition [1, 8] | growth inhibition ([1]; at 50.0 µM) | growth inhibition [2, 7] | growth inhibition [2, 8] | growth inhibition ([2]; at 50.0 µM) | growth inhibition [3, 7] | growth inhibition [3, 8] | growth inhibition ([3]; at 50.0 µM) | growth inhibition [4, 7] | growth inhibition [4, 8] | growth inhibition ([4]; at 50.0 µM) | growth inhibition [5, 7] | growth inhibition [5, 8] | growth inhibition ([5]; at 50.0 µM) | growth inhibition [6, 7] | growth inhibition [6, 8] | growth inhibition ([6]; at 50.0 µM) |
| --- | --- | --- | --- | --- | --- | --- | --- | --- | --- | --- | --- | --- | --- | --- | --- | --- | --- | --- |
| [Cl][Sn]([Cl])([c]1ccccc1)[c]1ccccc1.c1ccc2nc(-c3ccc4ccccc4n3)ccc2c1 | 16% (inactive) | 97% (active) | 84% (active) | 16% (inactive) | 98% (active) | 96% (active) | 32% (inactive) | 97% (active) | 75.3% (active) | 6% (inactive) | 96% (active) | 45.1% (inactive) | 5% (inactive) | 96% (active) | 59.6% (inactive) | 23% (inactive) | 96% (active) | 93.2% (active) |
| CC(=O)Nc1ccccc1[As](OC(C)=O)c1ccccc1 (stereo not given) | 18% (inactive) | 97% (active) | 99.3% (active) | 11% (inactive) | 99% (active) | 99.4% (active) | 28% (inactive) | 98% (active) | 99.5% (active) | 99% (active) | 84% (active) | 98.7% (active) | -3% (inactive) | 99% (active) | 99.5% (active) | 29% (inactive) | 98% (active) | 99% (active) |
| N#CN(Cc1ccccc1)C(c1ccccc1)(c1ccccc1)c1ccccc1.[I][Sn]([c]1ccccc1)([c]1ccccc1)[c]1ccccc1 | 99% (active) | 96% (active) | 98.8% (active) | 100% (active) | 98% (active) | 98.8% (active) | 100% (active) | 98% (active) | 99.5% (active) | 99% (active) | 94% (active) | 98.2% (active) | 99% (active) | 95% (active) | 97.7% (active) | 99% (active) | 96% (active) | 97% (active) |
| O=c1[nH]c2ccccc2n1C1CCN(CCCC(c2ccc(F)cc2)c2ccc(F)cc2)CC1 | -10% (inactive) | 34% (inactive) | -14.8% (inactive) | 12% (inactive) | 11% (inactive) | -11.4% (inactive) | 4% (inactive) | 83% (active) | 48.7% (inactive) | -7% (inactive) | -4% (inactive) | -24% (inactive) | -2% (inactive) | 10% (inactive) | 72.9% (active) | 14% (inactive) | 92% (active) | 63.8% (inactive) |
| COc1ccc(NN=O)nc1 | 21% (inactive) | 16% (inactive) | 31.9% (inactive) | 8% (inactive) | 17% (inactive) | -2.2% (inactive) | 18% (inactive) | 23% (inactive) | -20.9% (inactive) | 7% (inactive) | 24% (inactive) | -18.6% (inactive) | 20% (inactive) | 22% (inactive) | -22.4% (inactive) | 20% (inactive) | 29% (inactive) | 3.95% (inactive) |
